Assay results: the supplement of paper PMC9433436
± gives the standard deviation of the averaged measurements. Over roughly 4,100 sequences, “relative kcat/Km (krel) vs genomic leader AAAGAU” has its median near 1.7; the highest 2% begin near 6.5. The list comes from a sample in which the highest values are over-represented; it also holds similar and randomly drawn sequences.

Target: T1, E. coli RNase P holoenzyme (M1 P RNA + rnpA protein) (UniProt P0A7Y8)
T1 sequence: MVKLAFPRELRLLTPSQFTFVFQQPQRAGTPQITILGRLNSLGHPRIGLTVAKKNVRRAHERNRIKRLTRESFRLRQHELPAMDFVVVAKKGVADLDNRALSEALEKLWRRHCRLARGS
Test: relative kcat/Km (krel) vs genomic leader AAAGAU (relative (reference leader = 1)); higher = faster RNase P cleavage
Procedure: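 HTS-Kin: a pool of ptRNA-Met (21C construct) with all 4096 combinations of 5' leader nucleotides N(-6) to N(-1) was processed in vitro by E. coli RNase P (P RNA + rnpA/C5 protein) under multiple-turnover conditions at 37 C, pH 8, 17.5 mM MgCl2. Residual substrate was Illumina-sequenced at several fractions reacted, and relative kcat/Km (krel) was computed by internal competition kinetics, calibrated to the genomic leader (AAAGAU = 1). The listed hexamer is the varied N(-6)..N(-1) leader (DNA letters), and it sits between a fixed 5' stem-loop flank (GCAUGCACGAAAGUGCGUGCUAUGAA) and the mature tRNA-Met starting GGCUACGUAGCUCAGUUGG. Two technical replicates are averaged.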

[1] = fraction of substrate reacted: ~9-10% (9.79% repeat 1, 9.1% repeat 2)
[2] = fraction of substrate reacted: ~13-16% (15.68% repeat 1, 13.17% repeat 2)
[3] = fraction of substrate reacted: ~26-29% (28.66% repeat 1, 26.4% repeat 2)

Sequence | relative kcat/Km [1] | relative kcat/Km [2] | relative kcat/Km [3]
TCCGCC | 4.39 ± 0.68 | 5.9 ± 0.79 | 7.97 ± 3.5
TTTGCC | 1.81 ± 0.95 | 1.79 ± 0.37 | 2.42 ± 0.16
CGTTAG | 2.87 ± 1.6 | 2.22 ± 0.3 | 4 ± 1.2
AGCCAT | 3.54 ± 1.2 | 3.08 ± 0.86 | 4.77 ± 2
CTCAAG | 2.69 ± 2 | 2.93 ± 1.3 | 4.67 ± 1.1
TCATAC | 4.3 ± 0.51 | 5.72 ± 0.91 | 7.38 ± 3
CACAGA | 3.95 ± 0.46 | 4.77 ± 2 | 7.2 ± 2.4
CACGAA | 4.26 ± 1.8 | 6 ± 1.6 | 7.87 ± 2.6
GTTGTT | 0.832 ± 0.53 | 0.86 ± 0.24 | 1.07 ± 0.92
GGGGCG | 0.268 ± 0.026 |  | 0.656 ± 0.0035
ACAGTG |  |  | 0.981 ± 0.72
TCCACT | 2.76 ± 1.1 | 3.06 ± 0.4 | 4.72 ± 1.1
TGCGAA | 1.78 ± 0.26 | 1.82 ± 0.69 | 2.43 ± 0.68
ACTTAC | 3.88 ± 2.3 | 4.09 ± 0.096 | 5.29 ± 1.6
CTCTCA | 3.31 ± 1.3 | 4.49 ± 0.63 | 5.72 ± 1.9
CTCGAT | 1.97 ± 0.027 | 2.48 ± 1.3 | 4.24 ± 2.1
ACCTCC | 3.29 ± 2.2 | 3.3 ± 0.22 | 4.3 ± 0.6
GCTTAT | 2.2 ± 0.24 | 3.15 ± 0.31 | 4.62 ± 1.7
TGCTAT | 2.93 ± 0.94 | 2.69 ± 0.56 | 3.79 ± 1.5
CAGGGC |  | 0.734 ± 0.28 | 0.809 ± 0.4
GAAGAA | 2.23 ± 0.43 | 2.71 ± 0.3 | 2.76 ± 0.48
GATTAT | 3.36 ± 0.24 | 4.67 ± 0.86 | 7.25 ± 3.7
GACGTA | 2.41 ± 1.4 | 2.86 ± 0.42 | 3.54 ± 1.3
ACTGGC |  |  | 1.69 ± 1.6

Sequence | relative kcat/Km [1] | relative kcat/Km [2] | relative kcat/Km [3]
TACCTT | 2.52 ± 0.33 | 3.78 ± 0.62 | 5.64 ± 2.6
TTCATA | 4.76 ± 2.5 | 6.15 ± 0.55 | 8.54 ± 3.2
CTCCAG | 2.81 ± 1.9 | 2.34 ± 0.026 | 4.6 ± 1.3
GTCGTC | 3.09 ± 1.7 | 2.79 ± 0.12 | 4.02 ± 1.6
GCCTGC | 2.23 ± 0.7 | 3.39 ± 0.37 | 4.68 ± 2.1
GTCAGT |  |  | 2.53 ± 2.2
TCCAAT | 3.48 ± 2.1 | 4.14 ± 0.76 | 6.63 ± 2.2
GTTAAG |  | 1.6 ± 0.16 | 2.65 ± 0.77
CTCAAC | 3.75 ± 0.14 | 5.06 ± 1.2 | 7.63 ± 3.4
ATAACA | 0.435 ± 0.37 | 0.897 ± 0.17 | 1.43 ± 0.58
AGTTAA | 3.63 ± 1.5 | 5.9 ± 0.68 | 7.15 ± 2.6
AACTCT | 2.76 ± 1.1 | 3.3 ± 0.76 | 4.39 ± 1.2
TATTAA | 4.01 ± 2.3 | 5.12 ± 0.072 | 6.96 ± 2.6
TCGTAC | 4.21 ± 1.1 | 5.11 ± 1.9 | 7.91 ± 3.5
CTATAT | 4.48 ± 1.6 | 5.55 ± 0.85 | 7.37 ± 2.9
TGCAAA | 0.962 ± 0.78 | 1.86 ± 0.54 | 2.7 ± 1.3
ATAGTC | 1.61 ± 0.89 | 1.42 ± 1 | 1.68 ± 0.75
ATCTCA | 3.67 ± 2 | 4.25 ± 0.21 | 6.06 ± 2.4
CTCATA | 3.84 ± 2.5 | 4.93 ± 0.27 | 6.23 ± 2.5
GGCTAT | 2.25 ± 0.98 | 1.99 ± 0.48 | 2.88 ± 0.85
GGTTCA | 1.01 ± 0.77 | 0.431 ± 0.36 | 1.26 ± 0.44
TGGAAA | 1.63 ± 1.1 | 0.838 ± 0.78 | 1.61 ± 0.29
TTCATG | 2 ± 2 | 2.08 ± 0.48 | 4.3 ± 1.5
CGGACC | 0.889 ± 0.39 | 0.714 ± 0.41 | 0.577 ± 0.38
